Assay results from the supplement of paper PMC9694430.

Assays:
Assay in all cases: thermal shift delta Tm vs DMSO control; higher = stronger stabilization (binding)
Conditions in all cases: 12.5 µM; protein concentration 2 µM
LOC_OS01G57100-cb003 = system: LOC_OS01G57100-cb003
Procedure, shortened: (§1)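 Thermal shift values come from differential scanning fluorimetry on purified rice kinase domains made in E. coli, with melting temperatures obtained from Boltzmann fits. Samples of 19.5 μl held 2 μM kinase, 100 mM potassium phosphate pH 7.5, 150 mM NaCl, 10% glycerol, 5 × SYPRO Orange and compound in DMSO, and were heated from 25°C to 95°C at 0.05°C/s. Each shift is a triplicate mean relative to the DMSO-only protein sample.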

LOC_OS01G60330-cb001 = system: LOC_OS01G60330-cb001
Procedure, shortened: as §1

LOC_OS01G60700-cb002 = system: LOC_OS01G60700-cb002
Procedure, shortened: as §1

LOC_OS01G63280-cb003 = system: LOC_OS01G63280-cb003
Procedure, shortened: as §1

LOC_OS01G67340-cb003 = system: LOC_OS01G67340-cb003
Procedure, shortened: as §1

LOC_OS01G70970-cb002 = system: LOC_OS01G70970-cb002
Procedure, shortened: as §1

LOC_OS02G07810-cb001 = system: LOC_OS02G07810-cb001
Procedure, shortened: as §1

LOC_OS02G08530-cb003 = system: LOC_OS02G08530-cb003
Procedure, shortened: as §1

LOC_OS02G14120-cb001 = system: LOC_OS02G14120-cb001
Procedure, shortened: as §1

LOC_OS02G17970-cb001 = system: LOC_OS02G17970-cb001
Procedure, shortened: as §1

LOC_OS02G45750-cb003 = system: LOC_OS02G45750-cb003
Procedure, shortened: as §1

LOC_OS02G54510-cb004 = system: LOC_OS02G54510-cb004
Procedure, shortened: as §1

LOC_OS03G04050-cb001 = system: LOC_OS03G04050-cb001
Procedure, shortened: as §1

LOC_OS03G12390-cb001 = system: LOC_OS03G12390-cb001
Procedure, shortened: as §1

LOC_OS03G27990-cb004 = system: LOC_OS03G27990-cb004
Procedure, shortened: as §1

LOC_OS03G50450-cb001 = system: LOC_OS03G50450-cb001
Procedure, shortened: as §1

LOC_OS03G50810-cb003 = system: LOC_OS03G50810-cb003
Procedure, shortened: as §1

LOC_OS04G35114-cb001 = system: LOC_OS04G35114-cb001
Procedure, shortened: as §1

LOC_OS04G38480-cb003 = system: T1, LOC_OS04G38480-cb003
T1 sequence (whole entry): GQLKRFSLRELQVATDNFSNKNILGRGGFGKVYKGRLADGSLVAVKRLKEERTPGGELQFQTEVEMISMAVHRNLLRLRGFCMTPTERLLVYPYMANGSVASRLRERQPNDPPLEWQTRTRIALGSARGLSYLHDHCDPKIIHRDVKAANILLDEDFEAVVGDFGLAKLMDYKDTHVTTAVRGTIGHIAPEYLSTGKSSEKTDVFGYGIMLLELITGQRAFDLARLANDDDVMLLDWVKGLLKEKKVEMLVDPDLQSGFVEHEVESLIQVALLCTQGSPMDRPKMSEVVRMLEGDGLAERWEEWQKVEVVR
Procedure, shortened: as §1

LOC_OS04G41100-cb001 = system: T2, LOC_OS04G41100-cb001
T2 sequence (whole entry): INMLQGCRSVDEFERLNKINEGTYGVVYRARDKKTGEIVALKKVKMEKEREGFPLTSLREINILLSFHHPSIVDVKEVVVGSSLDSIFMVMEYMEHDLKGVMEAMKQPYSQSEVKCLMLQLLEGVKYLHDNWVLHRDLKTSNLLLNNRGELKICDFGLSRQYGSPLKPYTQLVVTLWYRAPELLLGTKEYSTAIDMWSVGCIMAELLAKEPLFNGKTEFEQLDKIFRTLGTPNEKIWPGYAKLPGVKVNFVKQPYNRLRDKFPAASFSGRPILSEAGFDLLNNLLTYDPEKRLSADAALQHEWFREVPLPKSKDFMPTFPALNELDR
Procedure, shortened: as §1
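Further: purified Escherichia coli-expressed rice kinase domain construct.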

Row | Structure (SMILES) | thermal shift delta Tm (LOC_OS01G57100-cb003) | thermal shift delta Tm (LOC_OS01G60330-cb001) | thermal shift delta Tm (LOC_OS01G60700-cb002) | thermal shift delta Tm (LOC_OS01G63280-cb003) | thermal shift delta Tm (LOC_OS01G67340-cb003) | thermal shift delta Tm (LOC_OS01G70970-cb002) | thermal shift delta Tm (LOC_OS02G07810-cb001) | thermal shift delta Tm (LOC_OS02G08530-cb003) | thermal shift delta Tm (LOC_OS02G14120-cb001) | thermal shift delta Tm (LOC_OS02G17970-cb001) | thermal shift delta Tm (LOC_OS02G45750-cb003) | thermal shift delta Tm (LOC_OS02G54510-cb004) | thermal shift delta Tm (LOC_OS03G04050-cb001) | thermal shift delta Tm (LOC_OS03G12390-cb001) | thermal shift delta Tm (LOC_OS03G27990-cb004) | thermal shift delta Tm (LOC_OS03G50450-cb001) | thermal shift delta Tm (LOC_OS03G50810-cb003) | thermal shift delta Tm (LOC_OS04G35114-cb001) | thermal shift delta Tm (LOC_OS04G38480-cb003) | thermal shift delta Tm (LOC_OS04G41100-cb001)
1 | Cc1cc([C@@H](C)Nc2ccccc2C(=O)O)c2nc(N3CCOCC3)cc(=O)n2c1 | 1.15 °C | 0.75 °C | 0.5 °C | 0.68 °C | -0.15 °C | 0 °C | 1.33 °C | 0.42 °C | -0.15 °C | 0.98 °C | 0.61 °C | 0.49 °C | 0.29 °C | 0.3 °C | 0.29 °C | 0.63 °C | 0.56 °C | 0.73 °C | 0.55 °C | 0.37 °C
2 | Cc1nc(Nc2ncc(C(=O)Nc3c(C)cccc3Cl)s2)cc(N2CCN(CCO)CC2)n1 [Dasatinib] | 0.7 °C | 0.68 °C | 1.43 °C | 0.25 °C | 0.73 °C | 0.48 °C | 0.58 °C | 0.93 °C | 4.94 °C | 0 °C | 10.7 °C | 14 °C | 0.29 °C | 0.81 °C | 1.34 °C | 0.06 °C | 3.61 °C | 5.79 °C | 1.57 °C | 0.77 °C
3 | Cn1c(Nc2ccc(C(F)(F)F)cc2)nc2cc(Oc3ccnc(-c4ncc(C(F)(F)F)[nH]4)c3)ccc21 | 4.82 °C | 16.6 °C | 0.58 °C | 24.5 °C | 1.4 °C | 1.63 °C | 3.92 °C | 0.26 °C | 0.77 °C | 2.38 °C | 2.26 °C | 2.15 °C | 0.84 °C | 2.43 °C | 0.45 °C | 1.16 °C | 1.92 °C | 1.17 °C | 4.08 °C | 1.82 °C
4 | COc1ccccc1-c1cc(Nc2cccc(CS(N)(=O)=O)c2)ncn1 | 2.72 °C | 0.45 °C | 1.21 °C | 0.28 °C | 0.81 °C | 0.41 °C | 0.75 °C | 1.15 °C | 1.66 °C | 1.02 °C | 3.96 °C | 0.61 °C | 0.43 °C | 0.77 °C | 0.57 °C | 0.51 °C | 0.56 °C | 1.63 °C | 2.33 °C | 0.8 °C
5 | O=C(Nc1nccs1)C(c1cc(F)ccc1O)N1Cc2ccccc2C1=O (stereo not given) | 0.29 °C | 1.19 °C | 0.64 °C | -0.09 °C | 1.06 °C | 0.42 °C | 0.12 °C | 0.39 °C | 0.47 °C | 0.37 °C | 0.19 °C | 0.2 °C | -0.02 °C | -0.36 °C | 0.06 °C | -0.38 °C | 0.01 °C | 0.12 °C | 0.41 °C | 0.1 °C
6 | Nc1ncnc2c1c(-c1cnc3[nH]ccc3c1)nn2C1CCCC1 | 1.79 °C | 1.57 °C | 1.17 °C | 4.61 °C | 1.58 °C | 0.76 °C | 1.3 °C | 2.67 °C | 2.04 °C | 0.76 °C | 2.27 °C | 3.34 °C | 0.54 °C | 5.27 °C | 1.19 °C | 0.86 °C | 0.88 °C | 4.32 °C | 1.28 °C | 0.51 °C
